What was measured:
Test in all cases: log2 ratio of Biotin-Ahx-Ub-VS probe labelling (fragment/DMSO); higher = less target engagement (more negative = stronger competition), active = hit call of the paper (q ≤ 0.05, log2 ratio ≤ -1)
Conditions in all cases: compound concentration: 200 uM; treatment time: 3 h
USP34 = USP34 (UniProt Q70CQ2)
Summary of the method: (§1)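 Fragment (200 µM) or vehicle was incubated for 3 h with triplicate HEK293T lysate samples of 495 µg, which were then treated with Biotin-Ahx-Ub-VS at 0.5 µM final for 1 h. Labelled DUBs were enriched on NeutrAvidin, digested with LysC and trypsin, and analysed by diaPASEF LC-MS/MS. Values are average log2 fragment/vehicle ratios from an unpaired t-test on global-median-normalised Spectronaut label-free quantities, using proteins with ≥2 unique peptides.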

USP36 = molecular target: T1, USP36 (UniProt Q9P275)
T1 sequence (whole entry): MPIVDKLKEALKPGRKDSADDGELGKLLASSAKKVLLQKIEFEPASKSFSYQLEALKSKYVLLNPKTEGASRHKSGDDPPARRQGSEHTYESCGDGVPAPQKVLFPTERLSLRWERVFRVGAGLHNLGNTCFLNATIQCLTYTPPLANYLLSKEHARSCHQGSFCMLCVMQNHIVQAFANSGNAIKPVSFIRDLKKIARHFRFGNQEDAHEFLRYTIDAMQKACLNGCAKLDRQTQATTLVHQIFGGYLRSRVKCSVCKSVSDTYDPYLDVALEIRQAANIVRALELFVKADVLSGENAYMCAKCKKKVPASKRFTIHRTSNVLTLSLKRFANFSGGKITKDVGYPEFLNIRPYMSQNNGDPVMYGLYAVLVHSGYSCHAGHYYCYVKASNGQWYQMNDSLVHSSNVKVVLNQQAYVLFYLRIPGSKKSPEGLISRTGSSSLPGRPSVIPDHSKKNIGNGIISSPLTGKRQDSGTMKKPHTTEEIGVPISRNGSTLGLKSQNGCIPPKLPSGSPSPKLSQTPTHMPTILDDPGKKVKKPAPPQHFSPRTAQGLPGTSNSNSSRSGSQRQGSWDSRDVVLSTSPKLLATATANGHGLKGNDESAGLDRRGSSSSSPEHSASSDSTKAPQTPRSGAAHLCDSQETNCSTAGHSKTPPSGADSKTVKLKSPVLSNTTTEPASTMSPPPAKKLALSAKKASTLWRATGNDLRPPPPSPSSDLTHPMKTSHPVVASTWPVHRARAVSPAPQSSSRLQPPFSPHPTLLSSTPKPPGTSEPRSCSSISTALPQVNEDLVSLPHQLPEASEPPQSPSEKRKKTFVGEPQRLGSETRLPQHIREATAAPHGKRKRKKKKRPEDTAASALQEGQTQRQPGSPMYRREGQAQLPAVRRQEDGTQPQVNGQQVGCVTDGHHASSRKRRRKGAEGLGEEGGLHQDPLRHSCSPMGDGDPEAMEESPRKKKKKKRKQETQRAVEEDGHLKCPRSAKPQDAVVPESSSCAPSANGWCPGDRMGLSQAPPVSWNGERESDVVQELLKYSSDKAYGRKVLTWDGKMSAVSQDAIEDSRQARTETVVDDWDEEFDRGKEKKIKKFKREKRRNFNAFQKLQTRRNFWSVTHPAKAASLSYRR
Summary of the method: as §1

USP38 = molecular target: T2, USP38 (UniProt Q8NB14)
T2 sequence (whole entry): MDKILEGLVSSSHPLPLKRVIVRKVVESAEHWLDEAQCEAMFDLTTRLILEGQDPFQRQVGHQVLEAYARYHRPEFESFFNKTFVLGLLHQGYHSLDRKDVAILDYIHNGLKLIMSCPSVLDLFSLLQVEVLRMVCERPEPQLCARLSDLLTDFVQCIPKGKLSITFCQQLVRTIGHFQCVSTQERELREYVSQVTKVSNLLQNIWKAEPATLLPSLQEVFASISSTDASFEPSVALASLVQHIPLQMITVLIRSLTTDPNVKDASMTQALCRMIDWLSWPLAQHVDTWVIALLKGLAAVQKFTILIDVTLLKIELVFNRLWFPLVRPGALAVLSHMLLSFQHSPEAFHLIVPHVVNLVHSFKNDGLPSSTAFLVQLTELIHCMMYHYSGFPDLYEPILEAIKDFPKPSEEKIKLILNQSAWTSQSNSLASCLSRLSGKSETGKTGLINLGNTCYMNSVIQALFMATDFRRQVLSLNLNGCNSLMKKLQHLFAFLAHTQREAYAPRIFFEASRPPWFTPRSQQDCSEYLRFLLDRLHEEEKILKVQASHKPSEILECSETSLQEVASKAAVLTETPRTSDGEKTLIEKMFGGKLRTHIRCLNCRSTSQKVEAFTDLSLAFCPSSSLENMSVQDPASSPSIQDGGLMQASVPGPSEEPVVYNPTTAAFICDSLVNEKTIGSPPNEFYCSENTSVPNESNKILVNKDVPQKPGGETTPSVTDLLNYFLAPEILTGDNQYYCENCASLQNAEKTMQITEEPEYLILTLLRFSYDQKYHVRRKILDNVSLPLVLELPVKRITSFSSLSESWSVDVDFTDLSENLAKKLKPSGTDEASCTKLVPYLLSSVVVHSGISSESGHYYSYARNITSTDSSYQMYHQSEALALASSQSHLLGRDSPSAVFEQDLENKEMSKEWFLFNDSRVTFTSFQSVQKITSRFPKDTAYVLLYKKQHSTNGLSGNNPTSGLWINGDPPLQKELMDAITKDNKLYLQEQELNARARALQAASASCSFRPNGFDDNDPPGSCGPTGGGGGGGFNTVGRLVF
Summary of the method: as §1

USP39 = molecular target: T3, USP39 (UniProt Q53GS9)
T3 sequence (whole entry): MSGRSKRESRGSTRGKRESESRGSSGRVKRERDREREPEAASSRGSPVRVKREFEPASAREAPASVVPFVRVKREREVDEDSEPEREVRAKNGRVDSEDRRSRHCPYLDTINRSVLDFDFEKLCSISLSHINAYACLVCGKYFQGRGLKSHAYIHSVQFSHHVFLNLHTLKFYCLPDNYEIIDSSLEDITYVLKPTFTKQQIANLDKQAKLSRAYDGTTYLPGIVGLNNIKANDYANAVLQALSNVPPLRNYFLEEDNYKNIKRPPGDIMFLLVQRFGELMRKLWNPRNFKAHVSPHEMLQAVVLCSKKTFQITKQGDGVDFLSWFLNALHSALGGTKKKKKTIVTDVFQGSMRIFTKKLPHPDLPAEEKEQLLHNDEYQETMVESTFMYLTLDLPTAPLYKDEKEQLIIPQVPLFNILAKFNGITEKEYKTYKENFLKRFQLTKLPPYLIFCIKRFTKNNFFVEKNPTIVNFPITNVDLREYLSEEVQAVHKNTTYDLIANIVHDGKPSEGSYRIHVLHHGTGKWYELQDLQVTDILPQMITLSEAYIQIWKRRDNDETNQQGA
Summary of the method: as §1

USP4 = molecular target: T4, USP4 (UniProt Q13107)
T4 sequence (whole entry): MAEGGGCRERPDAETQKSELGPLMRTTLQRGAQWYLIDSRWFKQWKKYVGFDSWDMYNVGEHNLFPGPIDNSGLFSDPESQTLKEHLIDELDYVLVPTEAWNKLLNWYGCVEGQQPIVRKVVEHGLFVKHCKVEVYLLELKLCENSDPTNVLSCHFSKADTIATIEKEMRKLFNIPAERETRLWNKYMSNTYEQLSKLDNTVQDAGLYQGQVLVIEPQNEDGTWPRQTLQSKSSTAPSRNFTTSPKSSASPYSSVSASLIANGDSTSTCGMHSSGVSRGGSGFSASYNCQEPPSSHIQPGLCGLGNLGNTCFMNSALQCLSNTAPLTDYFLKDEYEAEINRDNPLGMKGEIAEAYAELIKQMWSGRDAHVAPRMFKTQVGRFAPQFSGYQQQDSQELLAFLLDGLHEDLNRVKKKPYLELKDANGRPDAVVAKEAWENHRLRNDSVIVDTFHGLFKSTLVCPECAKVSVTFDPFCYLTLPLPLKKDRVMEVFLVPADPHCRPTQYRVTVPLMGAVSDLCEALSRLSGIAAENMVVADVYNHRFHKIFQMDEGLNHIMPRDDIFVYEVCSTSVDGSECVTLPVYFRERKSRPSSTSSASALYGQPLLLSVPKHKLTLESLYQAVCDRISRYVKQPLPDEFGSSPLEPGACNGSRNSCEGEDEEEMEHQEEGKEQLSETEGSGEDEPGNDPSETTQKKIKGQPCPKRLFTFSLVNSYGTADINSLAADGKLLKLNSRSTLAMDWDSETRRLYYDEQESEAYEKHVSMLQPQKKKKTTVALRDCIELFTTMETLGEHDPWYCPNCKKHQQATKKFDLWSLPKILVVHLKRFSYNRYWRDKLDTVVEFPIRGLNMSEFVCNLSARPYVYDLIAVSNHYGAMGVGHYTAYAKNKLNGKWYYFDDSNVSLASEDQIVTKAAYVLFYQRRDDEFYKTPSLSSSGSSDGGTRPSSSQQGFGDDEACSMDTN
Summary of the method: as §1

Measured: log2 ratio of Biotin-Ahx-Ub-VS probe labelling

Chain of USP34 (Q70CQ2 whole entry, the tested form may be a part): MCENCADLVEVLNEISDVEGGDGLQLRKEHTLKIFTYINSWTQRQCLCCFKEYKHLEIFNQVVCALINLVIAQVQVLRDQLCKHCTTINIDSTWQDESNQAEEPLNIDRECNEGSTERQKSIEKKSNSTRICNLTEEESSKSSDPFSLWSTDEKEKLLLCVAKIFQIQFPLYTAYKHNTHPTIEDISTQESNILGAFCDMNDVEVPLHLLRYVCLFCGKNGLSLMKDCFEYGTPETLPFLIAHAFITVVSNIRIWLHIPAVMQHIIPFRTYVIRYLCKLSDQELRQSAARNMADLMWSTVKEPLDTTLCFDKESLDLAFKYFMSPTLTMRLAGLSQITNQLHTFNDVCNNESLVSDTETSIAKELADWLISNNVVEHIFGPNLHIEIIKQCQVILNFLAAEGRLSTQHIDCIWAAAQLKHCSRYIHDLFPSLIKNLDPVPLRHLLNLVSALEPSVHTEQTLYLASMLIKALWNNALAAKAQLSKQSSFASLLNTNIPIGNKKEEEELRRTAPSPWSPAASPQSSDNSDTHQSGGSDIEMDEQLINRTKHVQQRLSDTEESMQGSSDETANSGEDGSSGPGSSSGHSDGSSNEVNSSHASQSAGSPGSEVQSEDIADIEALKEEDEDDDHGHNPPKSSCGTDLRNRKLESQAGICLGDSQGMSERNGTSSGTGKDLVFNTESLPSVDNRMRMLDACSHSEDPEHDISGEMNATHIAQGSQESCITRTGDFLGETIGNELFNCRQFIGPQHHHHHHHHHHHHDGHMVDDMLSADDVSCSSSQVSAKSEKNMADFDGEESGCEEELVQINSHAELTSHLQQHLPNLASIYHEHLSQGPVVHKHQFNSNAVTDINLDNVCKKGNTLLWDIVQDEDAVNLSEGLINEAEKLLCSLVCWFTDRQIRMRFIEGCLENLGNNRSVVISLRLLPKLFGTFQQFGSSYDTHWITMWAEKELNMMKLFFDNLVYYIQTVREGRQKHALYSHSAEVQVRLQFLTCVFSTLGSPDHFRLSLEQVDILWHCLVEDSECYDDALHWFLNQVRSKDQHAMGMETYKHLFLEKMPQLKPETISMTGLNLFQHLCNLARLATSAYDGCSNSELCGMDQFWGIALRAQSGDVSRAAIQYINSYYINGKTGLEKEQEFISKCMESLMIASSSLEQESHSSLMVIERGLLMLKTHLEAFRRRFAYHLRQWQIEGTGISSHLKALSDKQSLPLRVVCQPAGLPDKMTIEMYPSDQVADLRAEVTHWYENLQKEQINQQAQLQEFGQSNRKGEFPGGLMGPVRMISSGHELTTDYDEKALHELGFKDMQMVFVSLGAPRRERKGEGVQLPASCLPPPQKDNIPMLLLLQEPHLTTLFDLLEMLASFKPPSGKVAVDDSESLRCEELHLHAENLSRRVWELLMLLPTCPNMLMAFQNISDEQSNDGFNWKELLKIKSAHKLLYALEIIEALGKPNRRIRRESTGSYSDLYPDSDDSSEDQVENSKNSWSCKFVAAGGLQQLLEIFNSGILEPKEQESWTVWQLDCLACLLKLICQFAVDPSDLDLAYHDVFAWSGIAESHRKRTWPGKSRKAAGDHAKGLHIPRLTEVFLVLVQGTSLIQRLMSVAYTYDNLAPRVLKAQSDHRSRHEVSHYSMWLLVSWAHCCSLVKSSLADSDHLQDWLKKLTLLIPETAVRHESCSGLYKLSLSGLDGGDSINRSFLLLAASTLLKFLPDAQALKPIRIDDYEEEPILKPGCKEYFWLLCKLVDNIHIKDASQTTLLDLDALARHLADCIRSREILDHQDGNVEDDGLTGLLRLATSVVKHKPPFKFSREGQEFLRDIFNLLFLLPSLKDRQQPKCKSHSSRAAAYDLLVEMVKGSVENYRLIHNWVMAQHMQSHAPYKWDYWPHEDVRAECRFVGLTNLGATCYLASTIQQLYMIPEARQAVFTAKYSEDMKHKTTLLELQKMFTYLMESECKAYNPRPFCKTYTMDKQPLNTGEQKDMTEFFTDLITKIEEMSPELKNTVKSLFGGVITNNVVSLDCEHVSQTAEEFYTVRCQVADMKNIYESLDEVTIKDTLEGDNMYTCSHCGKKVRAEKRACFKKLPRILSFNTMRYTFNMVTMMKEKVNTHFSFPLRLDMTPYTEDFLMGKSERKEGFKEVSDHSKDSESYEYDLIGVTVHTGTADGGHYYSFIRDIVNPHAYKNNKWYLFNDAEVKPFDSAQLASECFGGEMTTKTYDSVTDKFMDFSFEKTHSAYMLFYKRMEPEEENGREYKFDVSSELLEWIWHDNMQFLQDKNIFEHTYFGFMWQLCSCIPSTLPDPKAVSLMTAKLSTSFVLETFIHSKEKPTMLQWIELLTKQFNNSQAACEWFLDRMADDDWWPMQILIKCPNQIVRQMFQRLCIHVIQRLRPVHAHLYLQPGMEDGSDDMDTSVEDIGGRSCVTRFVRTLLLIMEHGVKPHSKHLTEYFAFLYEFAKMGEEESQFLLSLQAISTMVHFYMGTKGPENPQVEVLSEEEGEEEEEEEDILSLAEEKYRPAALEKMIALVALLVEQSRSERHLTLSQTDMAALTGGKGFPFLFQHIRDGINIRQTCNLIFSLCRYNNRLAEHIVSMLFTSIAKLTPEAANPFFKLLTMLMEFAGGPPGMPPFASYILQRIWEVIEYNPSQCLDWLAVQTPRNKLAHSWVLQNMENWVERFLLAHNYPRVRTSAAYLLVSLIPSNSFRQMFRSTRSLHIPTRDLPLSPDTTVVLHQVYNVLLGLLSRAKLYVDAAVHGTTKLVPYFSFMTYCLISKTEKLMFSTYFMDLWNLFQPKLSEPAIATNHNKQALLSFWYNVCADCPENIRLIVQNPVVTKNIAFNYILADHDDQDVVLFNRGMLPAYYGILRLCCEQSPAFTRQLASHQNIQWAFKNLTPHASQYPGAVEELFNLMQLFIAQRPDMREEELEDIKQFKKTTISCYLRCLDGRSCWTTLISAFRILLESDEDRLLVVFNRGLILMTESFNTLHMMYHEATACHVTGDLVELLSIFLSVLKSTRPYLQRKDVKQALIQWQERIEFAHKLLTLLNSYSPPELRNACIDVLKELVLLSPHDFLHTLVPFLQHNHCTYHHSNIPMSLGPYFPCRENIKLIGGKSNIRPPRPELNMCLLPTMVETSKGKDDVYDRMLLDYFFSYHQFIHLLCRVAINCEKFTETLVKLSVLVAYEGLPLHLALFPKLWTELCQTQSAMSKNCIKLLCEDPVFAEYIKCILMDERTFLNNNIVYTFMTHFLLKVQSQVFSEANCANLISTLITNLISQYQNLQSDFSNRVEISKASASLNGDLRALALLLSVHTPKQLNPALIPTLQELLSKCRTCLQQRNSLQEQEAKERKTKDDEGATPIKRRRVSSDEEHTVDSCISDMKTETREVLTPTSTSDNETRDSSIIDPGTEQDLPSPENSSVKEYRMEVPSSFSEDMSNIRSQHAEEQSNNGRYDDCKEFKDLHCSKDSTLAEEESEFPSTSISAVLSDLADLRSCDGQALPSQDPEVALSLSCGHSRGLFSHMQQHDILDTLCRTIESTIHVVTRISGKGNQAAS

Cc1conc1C1CN(C(=O)CCl)C1
inactive: USP34 -0.684 | USP36 -0.258 | USP38 -0.799 | USP39 0.247 | USP4 -0.913
